# From PubChem BioAssay (Tox21)
# Results filed as inconclusive are left out. Entries that show only a call come without a potency. A number with no mark means an inactive call. The source made the active and inactive calls. Calls follow the shape of the dose curve; as a rule, active = well fitted cell-killing curve with a large enough effect in the repeat runs; inconclusive = weak or mixed curves, or effect the other way; inactive = flat fitted curve, though single readings scatter.
# Assay: qHTS RealTime-Glo MT Cell Viability Assay in HEK293 cells - 8 hour (AID 1224887); also: nearly all actives have a fitted effect of over 50% in size; as to activity change, negative = cytotoxicity: top concentration of the series differs between compounds
# Details: RealTime-Glo luminescence; series mostly up to 76.8 µM
# Source text: U.S. Tox21 Program National Center for Advancing Translational Sciences [NCATS] NIH Chemical Genomics Center [NCGC] U.S. Environmental Protection Agency [EPA] National Institutes of Environmental Health Sciences [NIEHS] National Toxicology Program [NTP] U.S. Food and Drug Administration [FDA] Tox21 Assay Overview: Measure of cell viability is critical in the cell-base assay. Analysis of cell viability is necessary for the characterization of cell responses to cytotoxic drugs and environmental stress. A RealTime-Glo MT Cell Viability Assay to monitor cell viability in real time of continues cell culture during 40 hours of compound treatment was used to screen Tox21 10K library compounds in Hek293 cells. The RealTime-Glo MT Cell Viability Assay is a nonlytic, homogeneous, bioluminescent method to measure cell viability in real time using a simple, plate-based method. The assay involves adding NanoLuc luciferase and a cell-permeant prosubstrate to cells in culture. Viable cells reduce the proprietary prosubstrate to generate a substrate for NanoLuc luciferase. This substrate diffuses from cells into the surrounding culture medium, where it is rapidly used by the NanoLuc Enzyme to produce a luminescent signal. The signal correlates with the number of viable cells, making the assay well suited for cytotoxicity studies.
# Tox21 Assay Protocol Summary: The mixture of Hek293 cell suspension and reagents were dispensed at 600cells/6 ul/well in 1536-well tissue culture treated black solid bottom plates using a Multidrop dispenser. After the assay plates were incubated at a 37 C/5% CO2 incubator for 5 hours, 23 nL of compounds dissolved in DMSO, positive and negative controls was transferred to the assay plate by a pintool work station. The plates were incubated at 37 C for 40 hours. The luminescence intensity were measured at 0h, 8h, 16h, 24h, 32h and 40h time points using ViewLux plate reader during compound treatment.
# Potency is read from the fitted curve at half-maximal effect.
Compound,Potency,"activity change, negative = cytotoxicity"
C=C(C)CCO,inactive,
CN1CCN(CCCN2c3ccccc3Sc3ccc(C(F)(F)F)cc32)CC1,23.9 µM (active),
Clc1ccc2c(Cl)ccnc2c1,inactive,
O=C1OCc2ccccc21,inactive,
Oc1ccc(C2(c3ccc(O)c(C4CCCCC4)c3)CCCCC2)cc1C1CCCCC1,43.6 µM (active),
Nc1ccc(Cl)c([N+](=O)[O-])c1,inactive,
CC(=O)Nc1ccc(N=Nc2cc(C)ccc2O)cc1,inactive,
Cc1ccc2n[nH]nc2c1,inactive,
O=C(CCCCCCCCc1cccnc1)N1CCC(C=C(c2ccccc2)c2ccccc2)CC1,21.9 µM (active),
COc1cc2ncnc(Nc3cccc(Cl)c3)c2cc1OC,,-3.64% [at 15.8 µM]
C=Cc1ccc(O)c(OC)c1,inactive,
CCCC(C)C=O (stereo not given),inactive,
O=[N+]([O-])c1ccc(O)c2ncccc12,inactive,
CCOC=C(C(=O)OCC)C(=O)OCC,inactive,
CC(C)=NNC(N)=S,inactive,
O=C(CCN1CCC(c2ccccc2)C1)c1ccc2c(c1)OCCO2 (stereo not given),inactive,
CCNc1nc(NC(C)(C)C)nc(OC)n1,inactive,
Cc1cccc(C)c1C,inactive,
c1ccc(-c2ccccc2-c2ccccc2)cc1,inactive,
CN(C)CCOc1ccc(/C(=C(/CCCl)c2ccccc2)c2ccccc2)cc1,40.9 µM (active),

Compound,Potency,"activity change, negative = cytotoxicity"
CCCCCCCCCCCCCCCCC(C(=O)O)C(O)(CC(=O)O)C(=O)O (stereo not given),inactive,
Nc1cccnc1N,inactive,
CN[C@H]1CC[C@@H](c2ccc(Cl)c(Cl)c2)c2ccc(S(N)(=O)=O)cc21,38.9 µM (active),
CC/C=C\C/C=C\C/C=C\CCCCCCCC(=O)OC,inactive,
CC1=CC[C@@H](C(C)(C)O)CC1,inactive,
CCSCC,inactive,
CCN(CCC#N)c1ccc(N=Nc2ccc([N+](=O)[O-])cc2)cc1,inactive,
CCN(CC)c1ccc2c(c1)Oc1cc(N(CC)CC)ccc1C21OC(=O)c2ccccc21,inactive,
CCOc1nc(F)cc2nc(S(=O)(=O)Nc3c(Cl)cccc3C(=O)OC)nn12,inactive,
CCc1cccc(CC)c1,inactive,
Cc1cc(F)ccc1-c1cc(N2CC[C@@H](O)[C@H]2CO)ncc1N(C)C(=O)C(C)(C)c1cc(C(F)(F)F)cc(C(F)(F)F)c1,34.1 µM (active),
COC(=O)c1ccc([N+](=O)[O-])cc1,inactive,
NCc1ccco1,inactive,
CN1CCN(c2ccccc2/C=C2\SCCN(c3ccc(Cl)c(Cl)c3)C2=O)CC1,12.3 µM (active),
CC1(C)[C@H](C(=O)OCc2cccc(Oc3ccccc3)c2)[C@@H]1C=C(Cl)Cl,inactive,
C=CC(=O)OCCOC1C2CCC1C1CC=CC12 (stereo not given),,-0.849% [at 15.8 µM]
O=C1CCC/C=C\CCCCCCCCCC1,inactive,
O=C(Cl)c1ccc(Cl)cc1Cl,inactive,
CCC(=O)OC/C=C(\C)CCC=C(C)C,inactive,
CC(C=O)c1ccccc1 (stereo not given),inactive,
